About 2,000 (36%) of roughly 5,500 compounds were called active. Roughly 18% stayed inconclusive and do not appear here. The list shows a part of the results. Values without a mark were called inactive. No stated cut-off is given here; in the data, active means normalized growth mostly below about 0.91 (no sharp cut-off); inconclusive means no clear call, values can overlap the other calls; inactive means mostly above about 0.92.
Assay: chemical genetic growth profiling, strain panel (AID 1159580);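 further: tested at 20 µM; growth read once vehicle control cultures reached saturation at 30 °C; 1 = growth at the plate median or of vehicle wells; lower values mean less growth of the strain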
Conditions: S. cerevisiae deletion strains, growth OD
[1] = locus YHR030C, strain SLT2, active compounds read low

What does the source list for Cc1cc(C)cc(N2C(=O)CC(Sc3ccccc3C(=O)O)C2=O)c1 (configuration not stated)?
normalized growth (locus YAL013W, strain DEP1, active compounds read low): 0.955; normalized growth (locus YBR229C, strain ROT2, active compounds read low): 0.987; normalized growth (locus YDL101C, strain DUN1, active compounds read low): 0.953; normalized growth (locus YDL134C, strain PPH21, active compounds read low): 0.773 (active); normalized growth (locus YDR150W, strain NUM1, active compounds read low): 0.945; normalized growth (locus YEL061C, strain CIN8, active compounds read low): 0.961; normalized growth (locus YGR078C, strain PAC10, active compounds read low): 1; normalized growth [1]: 0.668 (active); normalized growth (locus YHR087W, strain rtc3, active compounds read low): 0.987; normalized growth (locus YJL187C, strain SWE1, active compounds read low): 0.894 (active); normalized growth (locus YJR043C, strain POL32, active compounds read low): 0.789 (active); normalized growth (locus YJR075W, strain HOC1, active compounds read low): 1.01; normalized growth (locus YKL190W, strain CNB1, active compounds read low): 0.771 (active); normalized growth (locus YLR039C, strain RIC1, active compounds read low): 0.109 (active); normalized growth (locus YLR058C, strain SHM2 (second series), active compounds read low): 0.995; normalized growth (locus YLR085C, strain ARP6, active compounds read low): 0.619 (active); normalized growth (locus YLR262C, strain YPT6, active compounds read low): 0.12 (active); normalized growth (locus YML094W, strain GIM5, active compounds read low): 0.849 (active); normalized growth (locus YMR219W, strain ESC1, active compounds read low): 0.996; normalized growth (locus YMR263W, strain SAP30, active compounds read low): 0.928; normalized growth (locus YNL153C, strain GIM3, active compounds read low): 0.876 (active); normalized growth (locus YNL298W, strain CLA4 (second series), active compounds read low): 0.711 (active); normalized growth (locus YNL322C, strain KRE1, active compounds read low): 1; normalized growth (locus YNR030W, strain Alg12, active compounds read low): 0.078 (active); normalized growth (locus YOL006C, strain TOP1, active compounds read low): 0.27 (active); normalized growth (locus YPL055C, strain LGE1, active compounds read low): 0.876; normalized growth (locus YPL241C, strain CIN2, active compounds read low): 0.0797 (active); normalized growth (locus YPR135W, strain CTF4, active compounds read low): 0.222 (active)

Which normalized growth (locus YAL021C, strain ccr4, active compounds read low) does the source give for CN(C)C(=N)N=C(N)N here?
The normalized growth was 1.01.

What about the normalized growth (locus YAL026C, strain drs2, active compounds read low) of the same molecule?
Its normalized growth is 1.02.

And the normalized growth (locus YAL030W, strain snc1, active compounds read low)?
Its normalized growth is 0.997.

What about the normalized growth (locus YBL061C, strain skt5, active compounds read low) of the same molecule?
Its normalized growth is 1.03.

And the normalized growth (locus YBR009C, strain hhf1, active compounds read low)?
The normalized growth was 0.966.

And the normalized growth (locus YBR023C, strain chs3, active compounds read low)?
Its normalized growth is 1.02.

What about the normalized growth (locus YBR171W, strain sec66, active compounds read low) of the same molecule?
Its normalized growth is 1.01.

And the normalized growth (locus YBR231C, strain swc5, active compounds read low)?
Its normalized growth is 0.997.

What about the normalized growth (locus YBR279W, strain paf1, active compounds read low) of the same molecule?
The normalized growth was 1.03.

What about the normalized growth (locus YCL011C, strain gbp2, active compounds read low) of the same molecule?
Its normalized growth is 1.01.

And the normalized growth (locus YCL016C, strain dcc1, active compounds read low)?
Its normalized growth is 1.04.

What about the normalized growth (locus YCL061C, strain MRC1, active compounds read low) of the same molecule?
The normalized growth was 0.995.

What about the normalized growth (locus YCL069W, strain vba3, active compounds read low) of the same molecule?
The normalized growth was 1.

What about the normalized growth (locus YCR088W, strain abp1, active compounds read low) of the same molecule?
Its normalized growth is 1.01.

What about the normalized growth (locus YDL005C, strain med2, active compounds read low) of the same molecule?
The normalized growth was 1.02.

What about the normalized growth (locus YDL040C, strain nat1, active compounds read low) of the same molecule?
Its normalized growth is 1.

What about the normalized growth (locus YDR001C, strain nth1, active compounds read low) of the same molecule?
The normalized growth was 1.

What about the normalized growth (locus YDR069C, strain doa4, active compounds read low) of the same molecule?
Its normalized growth is 0.984.

What about the normalized growth (locus YDR137W, strain rgp1, active compounds read low) of the same molecule?
Its normalized growth is 1.05.

What about the normalized growth (locus YDR159W, strain sac3, active compounds read low) of the same molecule?
The normalized growth was 0.893.

And the normalized growth (locus YDR195W, strain ref2)?
The normalized growth was 1.02.

And the normalized growth (locus YDR297W, strain sur2, active compounds read low)?
Its normalized growth is 0.998.

What about the normalized growth (locus YDR334W, strain swr1, active compounds read low) of the same molecule?
The normalized growth was 0.998.

What about the normalized growth (locus YDR335W, strain msn5, active compounds read low) of the same molecule?
Its normalized growth is 1.03.

And the normalized growth (locus YDR392W, strain spt3, active compounds read low)?
Its normalized growth is 0.858.

What about the normalized growth (locus YEL003W, strain gim4, active compounds read low) of the same molecule?
Its normalized growth is 0.985.

And the normalized growth (locus YEL037C, strain rad23, active compounds read low)?
Its normalized growth is 1.01.

What about the normalized growth (locus YEL061C, strain CIN8 (second series), active compounds read low) of the same molecule?
The normalized growth was 1.

What about the normalized growth (locus YER015W, strain faa2, active compounds read low) of the same molecule?
The normalized growth was 1.01.

And the normalized growth (locus YER016W, strain bim1, active compounds read low)?
The normalized growth was 1.02.

And the normalized growth (locus YER111C, strain swi4, active compounds read low)?
The normalized growth was 1.03.

And the normalized growth (locus YER155C, strain BEM2 (second series), active compounds read low)?
The normalized growth was 0.867.

And the normalized growth (locus YFR010W, strain ubp6, active compounds read low)?
The normalized growth was 0.978.

And the normalized growth (locus YGL167C, strain pmr1, active compounds read low)?
Its normalized growth is 0.999.

What about the normalized growth (locus YGL173C, strain kem1, active compounds read low) of the same molecule?
Its normalized growth is 0.993.

What about the normalized growth (locus YGL227W, strain vid30, active compounds read low) of the same molecule?
Its normalized growth is 0.996.

And the normalized growth (locus YGL240W, strain doc1, active compounds read low)?
The normalized growth was 0.996.

And the normalized growth (locus YGL253W, strain hxk2, active compounds read low)?
The normalized growth was 1.04.

What about the normalized growth (locus YHR013C, strain ard1, active compounds read low) of the same molecule?
Its normalized growth is 1.01.

And the normalized growth (locus YHR027C, strain rpn1, active compounds read low)?
The normalized growth was 0.986.

And the normalized growth [1]?
Its normalized growth is 1.02.

And the normalized growth (locus YHR079C, strain IRE1, active compounds read low)?
Its normalized growth is 0.977.

What about the normalized growth (locus YHR142W, strain chs7, active compounds read low) of the same molecule?
Its normalized growth is 1.02.

And the normalized growth (locus YJL092W, strain hpr5, active compounds read low)?
The normalized growth was 0.997.

And the normalized growth (locus YJL095W, strain BCK1 (second series), active compounds read low)?
The normalized growth was 1.01.

What about the normalized growth (locus YJL095W, strain BCK1, active compounds read low) of the same molecule?
The normalized growth was 0.987.

And the normalized growth (locus YJL115W, strain asf1, active compounds read low)?
Its normalized growth is 1.01.

And the normalized growth (locus YJL129C, strain trk1, active compounds read low)?
Its normalized growth is 1.

And the normalized growth (locus YJL154C, strain vps35, active compounds read low)?
Its normalized growth is 1.

What about the normalized growth (locus YJL164C, strain tpk1, active compounds read low) of the same molecule?
The normalized growth was 0.969.

And the normalized growth (locus YJL166W, strain qcr8, active compounds read low)?
The normalized growth was 0.982.

And the normalized growth (locus YJR066W, strain TOR1, active compounds read low)?
The normalized growth was 0.952.

And the normalized growth (locus YKL160W, strain elf1, active compounds read low)?
Its normalized growth is 1.04.

What about the normalized growth (locus YKR026C, strain gcn3, active compounds read low) of the same molecule?
Its normalized growth is 1.

And the normalized growth (locus YKR091W, strain srl3, active compounds read low)?
The normalized growth was 0.998.

And the normalized growth (locus YLL001W, strain dnm1, active compounds read low)?
The normalized growth was 0.98.

What about the normalized growth (locus YLL026W, active compounds read low) of the same molecule?
Its normalized growth is 1.

What about the normalized growth (locus YLL041C, strain sdh2, active compounds read low) of the same molecule?
The normalized growth was 0.998.

What about the normalized growth (locus YLR027C, strain aat2, active compounds read low) of the same molecule?
Its normalized growth is 0.991.

And the normalized growth (locus YLR113W, strain HOG1, active compounds read low)?
Its normalized growth is 0.954.

What about the normalized growth (locus YLR221C, strain rsa3, active compounds read low) of the same molecule?
The normalized growth was 0.963.

What about the normalized growth (locus YLR258W, strain gsy2, active compounds read low) of the same molecule?
The normalized growth was 1.03.

And the normalized growth (locus YLR262C, strain YPT6 (second series), active compounds read low)?
Its normalized growth is 0.987.

And the normalized growth (locus YLR320W, strain mms22, active compounds read low)?
The normalized growth was 0.93.

And the normalized growth (locus YLR342W, strain FKS1, active compounds read low)?
The normalized growth was 0.996.

What about the normalized growth (locus YLR357W, strain rsc2, active compounds read low) of the same molecule?
Its normalized growth is 1.

And the normalized growth (locus YLR370C, strain arc18, active compounds read low)?
Its normalized growth is 1.01.

And the normalized growth (locus YLR384C, strain iki3, active compounds read low)?
The normalized growth was 0.99.

And the normalized growth (locus YML120C, strain ndi1, active compounds read low)?
Its normalized growth is 0.992.

And the normalized growth (locus YMR058W, strain fet3, active compounds read low)?
The normalized growth was 1.

What about the normalized growth (locus YMR125W, strain sto1, active compounds read low) of the same molecule?
Its normalized growth is 1.01.

And the normalized growth (locus YMR129W, active compounds read low)?
The normalized growth was 0.992.

And the normalized growth (locus YMR205C, strain PFK2, active compounds read low)?
Its normalized growth is 0.985.

And the normalized growth (locus YMR231W, strain pep5, active compounds read low)?
Its normalized growth is 1.

What about the normalized growth (locus YNL071W, strain lat1, active compounds read low) of the same molecule?
Its normalized growth is 0.995.

What about the normalized growth (locus YNL183C, strain NPR1, active compounds read low) of the same molecule?
The normalized growth was 0.923.

What about the normalized growth (locus YNL209W, strain ssb2, active compounds read low) of the same molecule?
The normalized growth was 1.02.

And the normalized growth (locus YNL248C, strain rpa49, active compounds read low)?
Its normalized growth is 1.02.

What about the normalized growth (locus YNL322C, strain KRE1 (second series), active compounds read low) of the same molecule?
Its normalized growth is 1.02.

What about the normalized growth (locus YNR049C, strain mso1, active compounds read low) of the same molecule?
Its normalized growth is 0.992.

And the normalized growth (locus YOR001W, strain rrp6, active compounds read low)?
Its normalized growth is 0.948.

What about the normalized growth (locus YOR070C, strain gyp1, active compounds read low) of the same molecule?
The normalized growth was 1.01.

What about the normalized growth (locus YOR080W, strain dia2, active compounds read low) of the same molecule?
The normalized growth was 1.

And the normalized growth (locus YOR083W, strain WHI5, active compounds read low)?
Its normalized growth is 0.975.

What about the normalized growth (locus YOR106W, strain vam3, active compounds read low) of the same molecule?
The normalized growth was 1.02.

And the normalized growth (locus YOR231W, strain MKK1, active compounds read low)?
Its normalized growth is 0.99.

What about the normalized growth (locus YOR265W, strain rbl2, active compounds read low) of the same molecule?
Its normalized growth is 1.01.

And the normalized growth (locus YOR270C, strain vph1, active compounds read low)?
Its normalized growth is 0.929.

And the normalized growth (locus YOR290C, strain snf2, active compounds read low)?
Its normalized growth is 1.05.

What about the normalized growth (locus YPL051W, strain arl3, active compounds read low) of the same molecule?
Its normalized growth is 1.05.

What about the normalized growth (locus YPL078C, strain atp4, active compounds read low) of the same molecule?
Its normalized growth is 1.05.

And the normalized growth (locus YPL106C, strain sse1, active compounds read low)?
Its normalized growth is 1.09.

What about the normalized growth (locus YPL240C, strain hsp82, active compounds read low) of the same molecule?
Its normalized growth is 1.

What about the normalized growth (locus YPL256C, strain CLN2, active compounds read low) of the same molecule?
Its normalized growth is 0.961.
